Results on 15 compounds are retold here after PubChem BioAssay (NCI).

Molecules are shown by their SMILES. The panel holds about 83,000 compounds, 20% with a hit somewhere; the sample as a whole holds those more often.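 96-well plates, one dose, 48 hours. Percent growth reported; active if below 10.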 A number with no mark means an inactive call. Active and inactive are the calls of the source.

Test systems include HT29 colon; SNB-75 CNS; SNB-19 CNS; U251 CNS; PC-3 prostate; UACC-62 melanoma; SK-MEL-28 melanoma; SK-MEL-2 melanoma; SK-MEL-5 melanoma; LOX IMVI melanoma.
Assay in all cases: NCI-60 one-dose screen, 48 h (100 = growth as untreated, 0 = no growth, -100 = all killed)
Conditions in all cases: 10 µM unless noted

`COc1cccc(NC2=CC(=O)C(C)=C(C)C2=O)c1`: the growth is 98.3% in the test with HT29 colon; 99.8% with SNB-75 CNS; 97.7% in the test with SNB-19 CNS; 95.1% with U251 CNS; 36.3% in the test on PC-3 prostate; 91.8% in the test with UACC-62 melanoma. For the same compound, the growth in the test on SK-MEL-28 melanoma is 96.5%; in the test on SK-MEL-2 melanoma, 83.6%.

With `CN1C(=S)N(C)C2C1NN=C1SC(c3ccccc3)=CC(=O)N12` (stereo not given), the growth in the test on HT29 colon was 103%; in the test on SNB-75 CNS, 115%; in the test with SNB-19 CNS, 98.9%; with U251 CNS, 95.1%; in the test on PC-3 prostate, 87.5%; in the test with SK-MEL-5 melanoma it was 64.3%. The growth was 92.2% in the test with LOX IMVI melanoma, 102% in the test with SK-MEL-28 melanoma and 95.2% in the test on SK-MEL-2 melanoma.

Take `CCN1CCN(S(=O)(=O)c2oc(-c3ccc(Cl)cc3)nc2C#N)CC1`: the growth in the test with HT29 colon is 2.82% (active); with SNB-75 CNS, 87.5%; in the test with SNB-19 CNS, 95.8%; with U251 CNS, 96.6%; with PC-3 prostate it was 87.4%; in the test on SK-MEL-5 melanoma it was 95.2%. Besides, the growth with LOX IMVI melanoma was -89.2% (active); in the test on SK-MEL-28 melanoma, 53.5%; in the test with SK-MEL-2 melanoma, 104%.

Turning to `CCOc1ccc2nc(NC(=O)c3ccc(C(F)(F)F)cc3)sc2c1`, the growth is 97.9% in the test with HT29 colon; 102% in the test with SNB-75 CNS; 101% in the test on SNB-19 CNS; 100% with U251 CNS; 108% in the test with PC-3 prostate; 99.1% with UACC-62 melanoma. The values for the growth in the test with SK-MEL-28 melanoma and in the test with SK-MEL-2 melanoma were 105% and 103%, respectively.

In the case of `COc1ccc(CNS(=O)(=O)/N=C2\NC(=O)NC2=C(Cl)Cl)cc1`, the growth with HT29 colon is 8.17% (active); with SNB-75 CNS, -23.1% (active); with SNB-19 CNS, 30%; with U251 CNS, 14.8%; with PC-3 prostate, 28%; in the test with UACC-62 melanoma, 27.4%. The results for the growth in the test on SK-MEL-28 melanoma and in the test on SK-MEL-2 melanoma were 48.7% and 29.1%, respectively.

Take `CN(C)c1ccc(/C=C2\Cc3c(F)ccc(Br)c3C2=O)cc1`: the growth was 104% in the test with HT29 colon; 87.8% in the test on SNB-75 CNS; 93.1% in the test with SNB-19 CNS; 91.6% in the test on U251 CNS; 92% in the test with PC-3 prostate; 96.4% with SK-MEL-5 melanoma. The growth in the test on SK-MEL-28 melanoma was 97.4%.

On to `COc1cc(-c2nc3ccc(-c4nnc(SCC(=O)Nc5ccc(C(=O)/C=C/c6ccc(Cl)cc6)cc5)o4)cc3[nH]2)cc(OC)c1OC`, for which the growth in the test with HT29 colon was 102%; in the test on SNB-75 CNS, 85.3%; in the test on SNB-19 CNS, 93.4%; with U251 CNS it was 77.6%; in the test with PC-3 prostate, 95.1%; in the test with SK-MEL-5 melanoma, 91.4%. The growth with LOX IMVI melanoma is -31.6% (active); with SK-MEL-28 melanoma, 102%; in the test with SK-MEL-2 melanoma, 100%.

With `Cc1ccc2c(n1)C(=O)C(Cl)=C(Nc1cccc(C(C)C)c1)C2=O`, the growth in the test on HT29 colon is 97%; in the test with SNB-75 CNS, 68.6%; in the test with SNB-19 CNS, 71.7%; with U251 CNS, 60.3%; with PC-3 prostate, 57.9%; in the test on UACC-62 melanoma it was 87.1%. Besides, the growth in the test on SK-MEL-28 melanoma is 63.1%; with SK-MEL-2 melanoma, 47.2%.

With `NC(=O)c1c(NC(=O)c2ccc(C3CCCCC3)cc2)sc2c1CCC(=O)C2`, the growth is 2.41% (active) in the test with HT29 colon; 43.2% in the test with SNB-75 CNS; 25.5% in the test with SNB-19 CNS; 10.7% in the test with U251 CNS; 16.1% in the test with PC-3 prostate; 26.4% in the test on UACC-62 melanoma. Also, the growth is 31.7% in the test with SK-MEL-28 melanoma and 25.7% with SK-MEL-2 melanoma.

Turning to `O=c1/c(=C\c2ccc(-c3ccccc3)o2)sc2nc(-c3ccccc3)nn12`, the growth with HT29 colon was 102%; in the test with SNB-75 CNS, 99.8%; in the test on SNB-19 CNS it was 93.3%; with U251 CNS it was 98.8%; in the test with PC-3 prostate, 95.7%; with SK-MEL-5 melanoma it was 101%. Also, the growth in the test on LOX IMVI melanoma is 95.9%; with SK-MEL-28 melanoma, 109%; with SK-MEL-2 melanoma it was 114%.

Take `CC(C)(C)Nc1nc2c(OCCc3ccccc3)cccn2c1-c1ccccc1Cl`: the growth in the test with HT29 colon is -47.3% (active); with SNB-75 CNS, 34.5%; in the test with SNB-19 CNS, 18.4%; in the test with U251 CNS it was -44.7% (active); with PC-3 prostate it was -40% (active); in the test on SK-MEL-5 melanoma, -92.5% (active). In addition, the results for the growth in the test on LOX IMVI melanoma, with SK-MEL-28 melanoma and with SK-MEL-2 melanoma were -96% (active), 0.829% (active) and -76.2% (active), respectively.

On to `COc1ccc(NC2=CC(=O)C(C)=C(C)C2=O)cc1`, for which the growth was 109% in the test on HT29 colon; 123% in the test on SNB-75 CNS; 99.2% in the test on SNB-19 CNS; 92% with U251 CNS; 71.5% with PC-3 prostate; 95.4% in the test on UACC-62 melanoma. For the same compound, the growth in the test with SK-MEL-28 melanoma is 99.4%; in the test with SK-MEL-2 melanoma it was 81.8%.

With `COc1cccc(-c2nn(-c3ccccc3)cc2-c2ccnc(N3CCN(C(=O)Nc4ccc(F)cc4)CC3)c2)c1`, the growth with HT29 colon is 70%; in the test on SNB-75 CNS, 66.5%; with SNB-19 CNS, 64.5%; with U251 CNS, 67.4%; with PC-3 prostate, 44.3%; in the test with SK-MEL-5 melanoma it was 42.5%. Besides, the growth is 59% in the test on LOX IMVI melanoma, 69.6% in the test with SK-MEL-28 melanoma and 51.1% in the test on SK-MEL-2 melanoma.

As for `CSc1ccc2c(c1)N(C(=O)/C(C#N)=C/c1c[nH]c3ccccc13)c1ccccc1S2`, the growth in the test with HT29 colon was 12.2%; with SNB-75 CNS, 8.61% (active); in the test on SNB-19 CNS, 41%; with U251 CNS, 42.1%; in the test on PC-3 prostate, 28.8%; in the test with UACC-62 melanoma it was 41.8%. Further, in the test with SK-MEL-28 melanoma, the growth was 58.5%.

For the compound `Clc1ccc(-c2cn3cc(Cc4ccc(Cl)c(Cl)c4)sc3n2)cc1`, the growth in the test with HT29 colon was 90.5%; with SNB-75 CNS, 70.7%; with SNB-19 CNS, 88.9%; with U251 CNS it was 93.7%; in the test with PC-3 prostate, 81.6%; in the test on SK-MEL-5 melanoma, 38.2%. Moreover, the figures for the growth in the test on LOX IMVI melanoma, in the test on SK-MEL-28 melanoma and in the test with SK-MEL-2 melanoma were 53.1%, 71% and 113%, respectively.
